GC-B act: GC-B (human) receptor activation. actives 0.11% (n = 370,000). activation, % at 10 µM. P20594. HEK293-GC-B cells, CNP EC30, cGMP TR-FRET; 0% at EC30 CNP, 100% saturating CNP;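 active = activation at 10 µM reaching about 35% in either raw or pattern-adjusted values, limit read from the data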
GC-A act: GC-A (human) enzyme activation; P16066; HEK293 GC-A cells, cGMP TR-FRET, EC30 ANP; 0% at EC30 ANP, 100% saturating ANP; activation, % at 10 µM; actives 0.14% (n = 370,000); in the data active = activation above about 40%
ADAM17 inh: ADAM17 inhibition, QFRET primary screen | recombinant ADAM17, EDANS/DABCYL FRET peptide cleavage | inhibition, % at 6.95 µM | actives 0.83% (n = 370,000);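 active = inhibition above the mean of compounds lying between control limits plus 3 SD, set per campaign, cut at about 8.5% in these data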;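 also: 0% = DMSO-only wells as the low control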
ADAM10 inh: ADAM10 inhibition, QFRET primary screen; actives 0.62% (n = 370,000); inhibition, % at 7 µM; recombinant ADAM10, EDANS/DABCYL FRET peptide cleavage, 3 h; AID 720582;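 active = inhibition above a per-campaign cutoff equal to the mean of compounds falling between control-based bounds plus 3 SD, cut at about 20% in these data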;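 also: 0% = DMSO wells while the 100% control is not disclosed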
Target sequence (O14672 214-748 limits assumed): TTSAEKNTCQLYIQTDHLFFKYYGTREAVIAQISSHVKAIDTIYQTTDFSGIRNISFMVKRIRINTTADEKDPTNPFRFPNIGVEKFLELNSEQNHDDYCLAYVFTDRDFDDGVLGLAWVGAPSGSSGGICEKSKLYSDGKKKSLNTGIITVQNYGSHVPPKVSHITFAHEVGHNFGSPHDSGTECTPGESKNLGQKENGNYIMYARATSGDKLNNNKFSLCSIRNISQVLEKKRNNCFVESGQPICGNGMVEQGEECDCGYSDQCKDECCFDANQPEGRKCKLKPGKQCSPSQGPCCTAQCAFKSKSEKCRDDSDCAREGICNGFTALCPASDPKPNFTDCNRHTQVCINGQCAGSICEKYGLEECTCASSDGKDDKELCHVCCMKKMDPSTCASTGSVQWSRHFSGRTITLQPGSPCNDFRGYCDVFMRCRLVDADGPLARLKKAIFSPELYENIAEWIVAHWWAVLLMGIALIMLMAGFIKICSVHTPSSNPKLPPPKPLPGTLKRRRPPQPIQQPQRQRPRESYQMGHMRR
ADAM10 ctr: inhibits human ADAM10 in ADAM17 exosite counter-screen | recombinant ADAM10, EDANS/DABCYL FRET peptide cleavage, 3 h | inhibition, % at 6.95 µM | actives 47% (n = 2,900) | shares compounds with ADAM17 inh;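 active = mean inhibition over the triplicate runs exceeds the activity threshold set in the earlier primary screen, cut at about 20% in these data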;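 also: 0% = DMSO wells and 100% = marimastat wells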
ADAM17 confirm: human ADAM17 inhibition, confirmation. actives 65% (n = 2,900). recombinant ADAM17, EDANS/DABCYL QFRET peptide cleavage. shares compounds with ADAM17 inh. inhibition, % at 6.95 µM;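 active = mean inhibition across replicates above the hit cutoff set in the primary screen, cut at about 8.5% in these data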;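 also: 0% = DMSO wells and 100% = marimastat wells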
Active calls of the source: *; i = inactive; · = no result shown. Hits are enriched below; roughly 1.3% of the tested compounds scored in any of these assays.

SMILES | GC-B act | GC-A act | ADAM17 inh | ADAM10 inh | ADAM10 ctr | ADAM17 confirm
Oc1c(C(Nc2ccccn2)c2cccnc2)cc(Cl)c2cccnc12 (centres undefined) | -2.8 | -3.9 | 10.8* | 13.7 | 26.4* | 15.6*
CC(=O)Nc1ccc(S(=O)(=O)NCCNS(=O)(=O)c2ccc(NC(C)=O)cc2)cc1 | 1.5 | -0.5 | -0.5 | -0.3 | · | ·
CC(C)(C)OC(=O)NCc1ccc(CNC(=O)c2[nH]cnc2C(=O)N[C@@H](Cc2ccccc2)C(=O)OCc2ccccc2)cc1 | 2.4 | 0.3 | 12.0* | 15.8 | 33.8* | 19.9*
COC(=O)[C@]1(C)N[C@H](c2ccc(-c3cccc(Cl)c3)cc2)[C@@H]2C(=O)N(C)C(=O)[C@@H]21 | -8.8 | -0.9 | 0.8 | -9.8 | · | ·
Cc1ccc([C@H]2C[C@H](n3cc(-c4ccc(F)cc4)nn3)[C@@H](O)CN2CC2CCCCC2)cc1 | -2.3 | -5.8 | -5.1 | -16.5 | · | ·
CC1CCCCC12NC(=O)N(CC(=O)Nc1ccc(Cl)c(S(=O)(=O)N3CCOCC3)c1)C2=O (centres undefined) | 2.1 | -4.6 | -2.4 | 1.6 | · | ·
COc1ccc(S(=O)(=O)N(C)C[C@H]2OCc3cn(nn3)CCCC(=O)N([C@H](C)CO)C[C@@H]2C)cc1 | 0.6 | 0.1 | 1.2 | -4.1 | · | ·
Cc1ccc(-n2nnnc2SCC(=O)Nc2ccccc2-c2ccccc2)cc1C | -2.7 | 1.7 | 9.0* | 9.6 | 25.8* | 14.8*
CS(=O)(=O)N1CCc2cc(C(=O)Nc3ccc(Br)cc3)ccc21 | -5.3 | -6.7 | 9.0* | 1.7 | -10.6 | 0.5
C[C@@H](CO)NC(=O)c1[nH]cnc1C(=O)Nc1cccc(Cl)c1 | -3.6 | 4.2 | -1.4 | -8.7 | · | ·
O=C(CSCc1ccc(F)cc1)Nc1ccc(N2CCOCC2)cc1N1CCOCC1 | -2.6 | 2.1 | -8.6 | -4.9 | · | ·
COc1ccc(NC(=O)N(C)C[C@H]2Oc3ccc(NC(=O)Nc4ccc(C(F)(F)F)cc4)cc3C(=O)N([C@H](C)CO)C[C@@H]2C)cc1 | 7.7 | 0.9 | 8.7* | 13.9 | 35.7* | 17.7*
Cc1nc(Nc2ccc(O)cc2)c2c3c(sc2n1)CCCC3 | -2.2 | -7.8 | · | · | · | ·
CC(C)(C)c1ccc(C(=O)N2CCC2(C)C(=O)NCc2cccs2)cc1 (centres undefined) | 0.6 | 3.3 | -2.4 | -16.9 | · | ·
COc1cc(CNC(=O)c2cccc(COc3ccc(Cl)cc3)c2)cc(OC)c1 | 5.7 | 7.8 | 8.7* | 16.5 | 24.4* | 11.2*
CSc1ccc(S(=O)(=O)Nc2ccc(S(=O)(=O)Nc3ccc(C)cc3)cc2)cc1 | 3.8 | -1.3 | 7.4 | 9.6 | · | ·
COc1cccc(NC(=O)c2c([N+](=O)[O-])cnn2C)c1 | -0.1 | 1.0 | -1.7 | -3.3 | · | ·
CCOC(=O)N1CCN(C(=O)c2ccc(Cn3c(=S)[nH]c4ccc(Br)cc4c3=O)cc2)CC1 | 3.3 | -3.3 | -3.5 | -3.0 | · | ·
O=C(Nc1ccc(S(=O)(=O)N2CCCCC2)cc1)c1ccc(CN2CCc3ccccc3C2)cc1 | -0.6 | -6.4 | 8.8* | 15.9 | 15.9 | 9.6*
Nc1nc(C(c2ccccc2)c2ccccc2)cs1 | 4.0 | -1.7 | 8.7* | 19.7 | 6.5 | 3.8
COc1ccc(CCN2CC(C(=O)NCc3nc4ccccc4n3C)CCC2=O)cc1 (centres undefined) | 3.7 | 0.9 | 0.4 | -15.3 | · | ·
O=C(NCCO)C(=O)NCC1OCCCN1S(=O)(=O)c1ccc2c(c1)OCCO2 (centres undefined) | 3.7 | 2.8 | -0.7 | -4.5 | · | ·
CC1CCCN(c2nc(NCc3ccco3)nc(N)c2[N+](=O)[O-])C1 (centres undefined) | 0.9 | 0.5 | 9.7* | 18.0 | 0.7 | 5.2
O=C(CSc1nc(-c2ccco2)cc(C(F)(F)F)n1)Nc1ccc2c(c1)OCO2 | -9.4 | -12.2 | -0.5 | 3.0 | · | ·
O=C(/C=C/c1cccs1)Nc1ccc(N2CCOCC2)c(S(=O)(=O)Nc2ccccc2Cl)c1 | -5.9 | 0.8 | 10.7* | 19.7 | 1.7 | 5.7
SMILES | GC-B act | GC-A act | ADAM17 inh | ADAM10 inh | ADAM10 ctr | ADAM17 confirm
O=C(Nc1ccccc1)Nc1cccc(Cl)c1Cl | 0.8 | 6.8 | 11.8* | 14.8 | 12.8 | 8.2
Cc1cccc(C(=O)N(CCc2ccccc2)Cc2ccccc2)c1[N+](=O)[O-] | -6.1 | -7.7 | 8.8* | 14.0 | 27.9* | 13.0*
CSc1ccccc1NC(=O)Nc1cccc(Cl)c1 | -9.7 | 1.9 | 9.7* | 13.9 | 15.3 | 10.1*
CC(=O)N1CC(C)Sc2ccc(S(=O)(=O)NCCc3ccc(C)cc3)cc21 (centres undefined) | 11.6 | -4.0 | 9.3* | 11.1 | 1.0 | 5.9
COc1ccc(COC[C@H](C)N2C[C@@H](C)[C@H](CN(C)S(=O)(=O)c3ccc(F)cc3)OCCCC[C@H](C)Oc3ccc(NC(=O)Nc4ccccc4)cc3C2=O)cc1 | 1.4 | -1.9 | 3.0 | 13.2 | · | ·
COc1ccc(NC(=O)c2cc(S(=O)(=O)NCC3COc4ccccc4O3)ccc2F)cc1 (centres undefined) | 0.1 | 1.9 | 6.0 | 11.7 | · | ·
Cc1onc(-c2ccccc2Cl)c1C(=O)Nc1ccc2c(c1)OCO2 | -9.4 | -10.8 | 10.4* | 2.0 | 11.1 | 8.5
CC(=O)NCCNc1nc2c(-c3cccc(C(F)(F)F)c3)nnn2c2ccccc12 | 4.7 | 8.5 | -31.9 | -336.0 | · | ·
O=C(NNC(=S)Nc1cccc(C(F)(F)F)c1)c1ccc(Cl)cc1Cl | 0.1 | -3.7 | 6.5 | 15.7 | · | ·
C[C@H](CO)N1C[C@H](C)[C@@H](CN(C)Cc2ccc3c(c2)OCO3)Oc2cc(Br)ccc2S1(=O)=O | -7.6 | -12.0 | 8.9* | 11.8 | 25.3* | 14.0*
CC(NC(=O)COC(=O)C1(C)CC1(Cl)Cl)c1ccccc1 (centres undefined) | 5.0 | 2.3 | 8.8* | 1.8 | 30.1* | 9.5*
O=C(COC(=O)c1ccccc1O)NCc1ccccc1Cl | -6.5 | -5.1 | -2.0 | -0.4 | · | ·
Cc1cccc2sc(NC(=O)CN(C)S(=O)(=O)c3ccc(Br)s3)nc12 | -0.4 | 13.6 | 8.8* | 17.6 | 43.5* | 24.1*
Cn1cc(C(=O)N/N=C/c2cccs2)c2ccccc21 | -4.1 | 1.7 | 8.9* | -2.7 | -4.5 | -0.4
Cc1ccc(OCC(COCc2ccccc2)NC(C)C)cc1 (centres undefined) | -1.0 | -3.7 | 0.6 | -4.2 | · | ·
Cc1ccc(CN2CC(=O)N3[C@H]4c5cc(Cl)ccc5OC[C@@H]4[C@H](c4ccccc4)[C@]3(C)C2=O)cc1 | -0.4 | -3.5 | 9.4* | 15.4 | 7.5 | 7.0

Compound activity deposited in PubChem by several laboratories.
